Reference: PubChem BioAssay (NCATS)
“And” between values parts separate entries of the source, which are not always exact repeats. Identical values can stand only once. Records with an inconclusive call do not appear. The source made the active and inactive calls. Unless noted, calls come from the whole dose curve; as a rule, active = well fitted curve in the direction sought with a large enough effect; inconclusive = small, poorly fitted or top-dose-only effect, or another doubt; inactive = no such curve, though single readings can be large; an effect the other way counts as inactive or inconclusive.

Assays:
[1] = target: Cellular tumor antigen p53 (Homo sapiens) (UniProt P04637); experiment: Primary qHTS for small molecule compounds that upregulate eGFP-tagged delta133p53alpha (in N-terminal) cells. (AID 2060322); conditions: NCI-H358 eGFP-delta133p53alpha fluorescence, 24 h; activation: active compounds read high;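 note: cells pre-induced with doxycycline then dosed without doxycycline; series mostly up to about 56 µM; 0% = DMSO vehicle and 100% = reference activator; nearly all actives have a fitted effect of over 75% in size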
Chain of Cellular tumor antigen p53 (Homo sapiens) (P04637 whole entry, looked up): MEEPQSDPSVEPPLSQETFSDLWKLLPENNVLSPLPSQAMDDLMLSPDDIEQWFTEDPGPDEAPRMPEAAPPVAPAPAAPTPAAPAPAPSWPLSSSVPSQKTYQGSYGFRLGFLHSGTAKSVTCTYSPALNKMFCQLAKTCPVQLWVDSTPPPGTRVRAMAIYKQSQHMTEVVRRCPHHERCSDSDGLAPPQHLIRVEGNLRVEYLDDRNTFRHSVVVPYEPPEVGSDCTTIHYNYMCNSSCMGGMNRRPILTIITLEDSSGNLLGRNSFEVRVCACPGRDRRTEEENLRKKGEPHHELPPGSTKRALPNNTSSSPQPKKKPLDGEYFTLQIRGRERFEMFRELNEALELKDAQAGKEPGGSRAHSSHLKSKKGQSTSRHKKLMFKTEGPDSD
Outline: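 NCI-H358 cells pre-induced 24 h with 10 ng/ml doxycycline for eGFP-delta133p53alpha, plated dox-free and exposed 24 h at 37C to titrated compounds. Fixed, Hoechst-stained; gated GFP peak intensity by laser scanning cytometry, normalized to DMSO (0%) and 57.5 uM 5-azacytidine (100%).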

[2] = target: Cellular tumor antigen p53 (Homo sapiens) (UniProt P04637); experiment: Primary qHTS for small molecule compounds that upregulate eGFP-tagged delta133p53alpha (in C-terminal) cells. (AID 2060324);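 note: 0% = DMSO wells and 100% = 57.5 µM 5-azacytidine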
Outline: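 Readout: filtered GFP peak intensity of gated cells (laser scanning cytometer), normalized plate-wise to intraplate controls, DMSO wells = 0% activity. Cells: NCI-H358 D133p53a-eGFP, dox 100 ng/ml 24 h beforehand, then compound 24 h, 37 °C.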

[3] = target: Aldehyde dehydrogenase, mitochondrial (Homo sapiens) (UniProt P05091); experiment: qHTS for Inhibitors of the Aldehyde Dehydrogenase Family (ALDH2) Validation screens (AID 2061302; active = well fitted inhibition curve with a large enough effect; title and protocol of this record describe different tests;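 note: plate controls were DMSO vehicle for no effect and maximal DPI positive control response for full effect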)
[4] = target: Retinaldehyde dehydrogenase 3 (Homo sapiens) (UniProt P47895); experiment: qHTS for Inhibitors of the Aldehyde Dehydrogenase Family (ALDH1A3) Validation screen (AID 2061312); note: % is set by controls: 0 for no effect and ±100 for the full control effect; nearly all actives have a fitted effect of over 45% in size

O=C(O)CNC(=O)C(CS)Cc1ccccc1 (stereo not given)
inactive: activation [1] -14.4% | Potency [2] | Potency [3] | Potency [4]

CN1CCN2c3ccccc3Cc3ccccc3C2C1 (stereo not given)
inactive: activation [1] -35.4% | Potency [2] | Potency [3] | Potency [4]

O=C1C2C=CC=CC2=NC(=S)N1CCN1CCC(=C(c2ccc(F)cc2)c2ccc(F)cc2)CC1 (stereo not given)
inactive: activation [1] -39.4% | Potency [2] | Potency [3] | Potency [4]

C#C[C@]1(O)CC[C@H]2[C@@H]3CCC4=Cc5oncc5CC4(C)[C@H]3CCC21C (stereo not given in full)
inactive: activation [1] -35.6% | Potency [2] | Potency [3] | Potency [4]

CCO/C([O-])=N/c1c[n+](N2CCOCC2)no1
inactive: activation [1] 9.21% and 19.2% | Potency [2] | Potency [3] | Potency [4]

CN1CC(O)C(O)C(O)C1CO (stereo not given)
inactive: activation [1] 9.95% | Potency [2] | Potency [3] | Potency [4]

COc1cccc(OC)c1OCCNCC1COc2ccccc2O1 (stereo not given)
inactive: activation [1] 7.71% | Potency [2] | Potency [3] | Potency [4]

NCCCCC(=O)O
inactive: activation [1] -27.1% | Potency [2] | Potency [3] | Potency [4]

CCCOc1ccccc1-c1nc2n[nH]nc2c(=O)[nH]1
inactive: activation [1] -19.5% | Potency [2] | Potency [3] | Potency [4]

COc1cc(C(O)C(=O)O)ccc1O (stereo not given)
inactive: activation [1] -11.9% | Potency [2] | Potency [3] | Potency [4]
